HSF1 inh: HSF1 inhibition; 300,000 tested, 0.77% active; NIH3T3-HGL HSE-luciferase, MG132-induced, luminescence 8 h; stronger effect = lower value; activity change, negative = inhibition, % at 7.5 µM (by protocol);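 active = more than half of replicate wells show activity change below -50%, luminescence cut by over half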;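 also: luciferase reports HSF-1 transcriptional activity via heat shock element; 0% = median of DMSO wells and -100% = zero luminescence signal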
HSP90 inh: blocks HSP90-mediated luciferase refolding in reticulocyte lysate; Rabbit reticulocyte lysate, luciferase refolding luminescence, 3 h; inhibition, % at 5.6 µM; 290,000 tested, 0.91% active; AID 1789;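 active = inhibition above the screen-wide mean plus 3 SD, computed separately per campaign, cut at about 16% in these data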;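 also: 0% = DMSO wells and 100% = 60 µM geldanamycin wells; inhibitors lower the luminescence because luciferase stays unfolded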
STAT1 inh: reduces IFN-gamma driven STAT1 reporter signal. NIH 3T3 STAT1-luciferase reporter, luminescence. AID 920. 200,000 tested, 0.35% active. inhibition, % at 5.5 µM;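 active = inhibition above a set limit, the mean inhibition across all tested compounds plus 3 SD, cut at about 34% in these data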;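 also: 0% = IFN-gamma with DMSO and 100% = IFN-gamma with 300 µM nifuroxazide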
STAT3 inh-1: reduces IL-6 driven STAT3 reporter signal | U3A cells, IL-6 STAT3-luciferase reporter, luminescence; host cell line lacks STAT1 | inhibition, % at 5.5 µM | 190,000 tested, 0.89% active;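 active = inhibition above the mean inhibition across all screened compounds plus 3 SD, cut at about 44% in these data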;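 also: 0% = DMSO only wells and 100% = 100 µM nifuroxazide control wells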
TRAIL sens C8: sensitizes caspase-8 expressing cells to TRAIL; 360,000 tested, 1% active; NB7+C8 cells + TRAIL, ATPlite viability luminescence; inhibition (viability loss, TRAIL sensitization), % at 10 µM;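 active = compounds causing at least 50% loss of cell viability in the single-dose screen, relative to plate controls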
PPC-1+TRAIL kill: kills PPC-1 cancer cells in the presence of TRAIL. PPC-1 cells + TRAIL, ATPLite viability luminescence. 220,000 tested, 0.41% active. cell killing (% activity), % at 4 µM or 5 µM;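 active = cell killing above 50% in the first pass at 4 µM, then a duplicate retest at 5 µM averaging 50% or more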;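 also: plate controls were cells with TRAIL plus DMSO for no effect and medium-only wells lacking cells for full effect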
STAT3 inh-2: STAT3 inhibition, confirmation assay. U3A cells, IL-6 STAT3 luciferase reporter, luminescence; cell line lacks STAT1. 1,200 tested, 45% active. inhibition, % at 5.7 µM. shares compounds with STAT3 inh-1;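 active = inhibition above the hit cutoff computed for the primary STAT3 screen, cut at about 44% in these data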;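 also: 0% = IL-6 plus DMSO and 100% = IL-6 plus nifuroxazide control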
NFkB inh STAT3ct: counter-screen for STAT3 inhibitors: NF-kappaB inhibition. inhibition, % at 5.7 µM. HEK293T NF-kB luciferase reporter, TNF-alpha induced. 1,200 tested, 36% active. shares compounds with STAT3 inh-1;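 active = inhibition above the mean of solvent-only control wells plus 3 SD, cutoff set per campaign, cut at about 13% in these data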;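 also: 0% = TNF-alpha with DMSO and 100% = TNF-alpha with MG high control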
STAT1 inh 2: STAT1 inhibition in STAT3 inhibitor counter-screen; shares compounds with STAT3 inh-1; NIH 3T3 STAT1-luciferase reporter, IFN-gamma induced, luminescence; inhibition, % at 5.7 µM; 1,200 tested, 27% active; AID 1317;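 active = inhibition above the mean plus 3 SD of solvent-only control wells, limit set per screening run, cut at about 16% in these data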;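 also: 0% = DMSO with IFN-gamma and 100% = nifuroxazide control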
An asterisk follows results filed as active. This is a sample that favours compounds with a hit; in the whole collection about 2.4% have one here.

Screening COC(=O)CSc1nsc(SCC(=O)OC)c1C#N returned HSF1 inh -6, HSP90 inh -1, STAT1 inh 3, STAT3 inh-1 1, TRAIL sens C8 -19 and PPC-1+TRAIL kill 5.
Screening Oc1ccc2ccccc2c1/C=N/Nc1nnc(-c2ncc[nH]2)c2ccccc12 returned HSF1 inh -10, HSP90 inh 6, STAT1 inh 29, STAT3 inh-1 24, TRAIL sens C8 21 and PPC-1+TRAIL kill -4.
`CC(C)OCCCNc1ncnc2c1[nH]c1ccccc12` gave HSF1 inh 4, HSP90 inh -3, STAT1 inh 29, STAT3 inh-1 66*, TRAIL sens C8 33, PPC-1+TRAIL kill 25, STAT3 inh-2 62*, NFkB inh STAT3ct 18* and STAT1 inh 2 32*.
For COc1ccc(-c2cc(C(=O)Nc3cc(C)n(Cc4ccc(Cl)cc4)n3)no2)cc1OC the results were HSF1 inh 3, HSP90 inh -1, STAT1 inh 13, STAT3 inh-1 74*, TRAIL sens C8 25, PPC-1+TRAIL kill 8, STAT3 inh-2 71*, NFkB inh STAT3ct 29* and STAT1 inh 2 2.
For CC[C@]12c3[nH]c4cc(-c5ccco5)ccc4c3CCN1C(=O)[C@@H](CC(=O)NCCCN(C)C)C[C@@H]2C(=O)N1CCN(C(=O)c2ccco2)CC1 the results were TRAIL sens C8 -2.
Screening N#Cc1c(NC(=O)CSc2ncn[nH]2)sc2c1CCCC2 returned HSF1 inh -27, HSP90 inh 4, STAT1 inh 21, STAT3 inh-1 60*, TRAIL sens C8 8, PPC-1+TRAIL kill 2, STAT3 inh-2 57*, NFkB inh STAT3ct 18* and STAT1 inh 2 2.
For CCOc1ccc(Br)cc1S(=O)(=O)NCC(c1ccc(OC)cc1)N1CCOCC1 (stereo not given) the results were TRAIL sens C8 11.
`Nc1c(C(=O)NC2CCCCC2)nsc1C(=O)OCC(=O)NC1CCCCC1` gave HSF1 inh -6, HSP90 inh 0, STAT1 inh 5, STAT3 inh-1 51*, TRAIL sens C8 28, PPC-1+TRAIL kill 3, STAT3 inh-2 54*, NFkB inh STAT3ct 12 and STAT1 inh 2 0.
CCNC(=O)C1(C)CCN(Cc2ccc(-c3ccccc3)cc2)C1 (stereo not given) was read as TRAIL sens C8 7.
For C=CCn1c(C)cc(C(=O)COC(=O)c2n[nH]c(=O)c3ccccc23)c1C the results were TRAIL sens C8 69*.
For COc1cc(NC(=O)Cc2nn(C)c(=O)c3ccccc23)cc(OC)c1 the results were HSF1 inh 1, HSP90 inh -6, STAT1 inh 21, STAT3 inh-1 48*, TRAIL sens C8 2, PPC-1+TRAIL kill 8, STAT3 inh-2 35, NFkB inh STAT3ct 7 and STAT1 inh 2 17*.
`O=C(C1=C[C@@H](c2coc3ccccc3c2=O)C[C@@H](OCCCCO)O1)N1CCN(Cc2ccccc2)CC1` gave HSF1 inh 0, HSP90 inh 11, STAT1 inh -1, TRAIL sens C8 -4 and PPC-1+TRAIL kill 15.
`Cc1ccc(-c2nn(-c3ccccc3)cc2NC(=O)CCl)cc1` gave HSF1 inh 25, HSP90 inh 7, STAT1 inh -12, STAT3 inh-1 10, TRAIL sens C8 56* and PPC-1+TRAIL kill 28.
Screening Cn1c(=O)c(C(=O)CCl)c(N)n(Cc2ccccc2)c1=O returned HSF1 inh -38, HSP90 inh 7, STAT1 inh 8, STAT3 inh-1 4, TRAIL sens C8 28 and PPC-1+TRAIL kill 19.

Source: PubChem
